Screening data as filed in PubChem BioAssay.
Shown are actives, neighbours in structure and some others; about 7% of the full set was active somewhere.
USP28 inh – inhibitors of human USP28 deubiquitinase; actives 3% (n = 47,000); AID 1645857, 2021; inhibition, % at 25 µM; purified USP28, Ub-rhodamine cleavage fluorescence, 30 min; Ubiquitin carboxyl-terminal hydrolase 28 (Homo sapiens), Q96RU2
USP30 block – inhibitors of human USP30 deubiquitinase | Ubiquitin carboxyl-terminal hydrolase 30 (Homo sapiens), Q70CQ3 | purified USP30, Ub-rhodamine cleavage fluorescence | inhibition, % at 25 µM | actives 5.3% (n = 47,000)
Target sequence (Q70CQ3 whole entry, looked up): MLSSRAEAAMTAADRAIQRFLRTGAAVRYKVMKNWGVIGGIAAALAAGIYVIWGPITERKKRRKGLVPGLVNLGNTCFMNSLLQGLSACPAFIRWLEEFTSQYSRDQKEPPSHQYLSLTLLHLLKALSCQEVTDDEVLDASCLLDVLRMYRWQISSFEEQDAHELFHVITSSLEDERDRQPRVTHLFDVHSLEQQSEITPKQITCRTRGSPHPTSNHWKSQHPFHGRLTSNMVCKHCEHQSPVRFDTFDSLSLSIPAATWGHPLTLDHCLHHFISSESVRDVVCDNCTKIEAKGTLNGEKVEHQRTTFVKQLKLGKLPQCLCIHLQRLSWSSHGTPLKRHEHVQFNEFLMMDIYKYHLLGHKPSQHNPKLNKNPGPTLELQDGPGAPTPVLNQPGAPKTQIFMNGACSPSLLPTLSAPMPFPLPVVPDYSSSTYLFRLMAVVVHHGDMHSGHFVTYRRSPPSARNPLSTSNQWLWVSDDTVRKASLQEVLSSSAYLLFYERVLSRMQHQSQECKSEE
A number is an active result; n = inactive. No stated cut-off is given here; in the data, active means inhibition above about 30%; inactive means the rest.

SMILES | USP28 inh | USP30 block
Cc1cc(C)c(S(=O)(=O)NCCc2cn3cccc(C)c3n2)cc1C | n | n
Cc1cc(OC(C)C(=O)N2CCC3(O)CCCCC3C2)c2c(C)c(C)c(=O)oc2c1 (stereo not given) | n | n
Cc1ccc(-c2nc3cccnc3n2C2CCN(C(=O)c3ccncc3)C2)cc1 (stereo not given) | n | n
CN(C)S(=O)(=O)c1cccc(C(=O)OCC(=O)NCc2ccc3c(c2)OCO3)c1 | n | n
O=C(Nc1ccc2c(c1)OCO2)c1ccccc1-n1cnnn1 | n | n
O=S(=O)(c1ccccc1F)N1CCCC(c2nnc3ccccn23)C1 (stereo not given) | n | n
C=Cc1ccc(Cn2cccc(S(=O)(=O)N3CCCC3)c2=O)cc1 | 49 | n
CN1CCN(C(=O)C2CCCN(S(=O)(=O)c3ccc(N4CCCC4=O)cc3)C2)CC1 (stereo not given) | n | n
CCN1CCC2(CN(C(=O)N(C)C)CC23CCN(C(=O)Cc2ccccc2)CC3)C1=O (stereo not given) | n | n
O=C(Nc1cccc(F)c1)c1cnn(-c2ccccc2)c1C1CCNCC1 | n | n
O=C(Nc1ccc2nc3n(c(=O)c2c1)CCCC3)c1ccc(F)cc1Cl | n | n
COc1cccc(C(=O)Nc2cccn3nc(C)nc23)c1 | n | n
NS(=O)(=O)c1cccc(NC(=O)COc2ccc3c(c2)CCC3)c1 | n | n
Cn1cc2c(n1)c(=O)n(Cc1ccc(F)cc1)c(=O)n2CC(=O)Nc1ccccc1F | n | n
Cn1ccc2ccn(CC(=O)Nc3cccc(Cl)c3)c(=O)c21 | n | n
Cc1ccc(Cn2c(=O)n(CCC(=O)NCCc3ccccc3)c(=O)c3ccccc32)cc1 | n | 63
CC1Cc2ccccc2N1C(=O)Cn1c(=O)cc(O)c2ccccc21 (stereo not given) | 57 | n
CCOc1cccc2cc(-c3cc(=O)oc4cc(OC)ccc34)oc12 | n | n
O=C1CC(c2ccccc2F)c2c(nc(-c3ccccc3)[nH]c2=O)N1 (stereo not given) | n | n
O=C1CN(C(=O)CC2CCCCC2)C(c2ccccc2)c2cc(Br)ccc2N1 (stereo not given) | n | 41
COCC(=O)N1CCC(n2c(C3CC3)nc3sc(C)c(C)c3c2=O)CC1 | n | n
CCOC(=O)c1ccc(NC(=O)c2ccc(S(=O)(=O)N3CCc4ccccc4C3)cc2)cc1 | n | 50
Cc1cc(C)cc(NC(=O)N2CC(C(=O)NC3CCCC3)C3(CCOCC3)C2)c1 (stereo not given) | n | n
COc1ccc2c(C(O)CN3CCN(c4ccc(F)cc4)CC3)c[nH]c2c1 (stereo not given) | n | n
O=C(CNC(=O)c1cc2ccccc2o1)Nc1cccc(F)c1 | n | 46
SMILES | USP28 inh | USP30 block
O=C(O)c1ccc(N2CCCC2c2ccccc2)nc1 (stereo not given) | n | n
Cc1ccc(NC(=O)CCc2nc(CSc3nnc(-c4ccncc4)o3)no2)cc1 | n | n
CC(C)c1nc2c(nnn2C[C@@H]2CCCN(C(=O)c3ccccc3F)C2)c(=O)[nH]1 | n | n
CCCc1nc2sc3c(N(CC)CC)ncnc3c2c2c1CCC2 | 52.3 | n
Fc1ccc(Cn2c(-c3cccnc3Cl)nc3ccccc32)cc1 | n | n
COc1cc(NC(=O)Cc2ccccc2)ccc1NC(=O)c1cc2ccccc2o1 | n | 41
c1nc(NCCN2CCOCC2)c2sc3nc(N4CCOCC4)c4c(c3c2n1)CCC4 | n | n
O=C(COc1ccc(Cl)cc1)NCc1nnc(SCC(=O)Nc2nc3ccccc3s2)o1 | n | n
O=C(NCc1ccc2c(c1)OCO2)c1ccc2ncsc2c1 | n | n
CC(=O)N[C@@]12CN(Cc3ccc(N4CCCC4=O)cc3)CC[C@@H]1CN(C(C)=O)C2 | n | n
Cc1cc(CC2CCN(C(=O)c3c(C(C)C)noc3C)CC2)ccn1 | n | n
O=C(Cn1nc(-c2ccccc2)cc(NC(=O)c2ccccc2)c1=O)Nc1ccc(F)cc1 | n | 39
CCc1ccccc1NC(=O)Cn1c(=O)c2cccnc2n(-c2ccccc2)c1=O | n | n
O=S(=O)(c1ccc(F)cc1)N1CCCn2c(nc3ccccc32)C1 | n | n
Cc1ccc2c(=O)c3c([nH]c2c1C)CCN(CC(=O)NCc1ccccc1)C3 | n | 40
COc1ccc(-c2noc([C@@H]3C[C@H](NC(=O)Nc4cccc(C#N)c4)CN3C)n2)cc1 | n | 37
COc1cccc(CNS(=O)(=O)c2ccc3c(c2)CCCN3C(=O)C2CCC2)c1 | 30 | n
CC1=C[C@H]2[C@H](C(C)C)CC[C@@](C)(O)[C@H]2CC1=O | n | n
Cc1ccc(N(C)S(=O)(=O)C2CCS(=O)(=O)C2)cc1 (stereo not given) | n | 30.8
O=C(Cn1ncc2c(N3CCCCCC3)ncnc21)NCc1ccccc1 | n | 70
O=C(c1cc2cc(F)ccc2[nH]1)N1CCCC(O)(CN2CCC(F)(F)CC2)CC1 (stereo not given) | n | n
Cc1ccc(NC(=O)CNC(=O)c2cc3ccccc3o2)cc1 | n | n
O=C(NCc1ccco1)c1nc(-c2cccc3[nH]ccc23)no1 | n | n
O=C(Nc1ccc(-c2nc3ccccc3o2)cc1)c1ccc(S(=O)(=O)N2CCc3ccccc3C2)cc1 | n | 34
Cc1ccc(NC(=O)CCc2nnc3c(=O)n(-c4ccc(C)c(C)c4)ccn23)cc1 | n | n
SMILES | USP28 inh | USP30 block
NC(=O)c1cc(CC2CCCN(C(=O)c3cc(F)cc(F)c3)CC2)ncn1 (stereo not given) | n | n
COc1ccccc1NC(=O)c1cc(Br)cc(Cc2ccccc2)c1O | n | n
COc1ccccc1C(=O)N(Cc1ccccc1F)C1CCS(=O)(=O)C1 (stereo not given) | n | n
Cc1cccc(C)c1NC(=O)c1cccc(COc2ccc3c(c2)CCC3)c1 | 31 | n
O=C1CC(c2ccco2)Cc2nc(N3CCc4ccccc43)ncc21 (stereo not given) | n | n
O=C(C1CCN(S(=O)(=O)c2cccc3cccnc23)CC1)N1CCC(Cc2ccccc2)CC1 | n | n
Cc1cccc(NC(=O)c2nc(N3CCOCC3)c3cnn(C)c3n2)c1 | n | 42
CCOC(=O)C1C(=O)NC(c2ccccc2)=NC1c1c(F)cccc1Cl (stereo not given) | n | n
CCOc1ccccc1C(=O)Nc1ccc2c(c1)Sc1ncccc1C(=O)N2C | 40.2 | n
CC(C)CCn1c(=O)c2ccccc2n2c(CCC(=O)NCc3ccccc3Cl)nnc12 | n | n
COc1ccc(NC(=O)Cn2cc(C(=O)c3ccc(Cl)cc3)c(=O)c3cc(F)ccc32)cc1 | n | 39
COCCN1C[C@@]23CN(C(=O)c4cnc(C)cn4)C[C@@H](C[C@@H]2S1(=O)=O)O3 | n | n
CCOC(=O)c1cccc(NC(=O)c2ccc(S(=O)(=O)N3CCN(C)CC3)cc2)c1 | 31 | n
Cc1nc(-c2ccc(NC(=O)N3CCN(c4ccccn4)CC3)cc2)no1 | 62 | n
CC1CCCN(C(=O)c2cn(-c3ccc(S(=O)(=O)N4CCCC(C)C4)cn3)cn2)C1 (stereo not given) | n | 38.4
O=C(Nc1cccnc1)c1[nH]nc2c1COc1ccccc1-2 | n | n
CCOC(=O)C1=C(CS(=O)(=O)c2ccc(Cl)cc2)NC(=O)NC1c1ccccc1 (stereo not given) | n | n
OCCCNc1ncnc2c1c(-c1ccccc1)c(-c1ccccc1)n2Cc1ccco1 | n | n
COc1ccc(NC(=O)c2ccc(-c3ccc(N4CCOCC4)nn3)cc2)cc1Cl | n | n
Cn1c(CN2CCOCC2)nnc1SCc1ccc(Cl)cc1 | n | 32
